Screening data as filed in PubChem.
ROMK primary: modulates human ROMK potassium channel activity | Tet-inducible ROMK, thallium flux fluorescence; actives lie on both sides | 130,000 tested, 2% active | AID 1918 | B-score at 10 µM;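 active means signal ratio slope over the read window, or its plate-corrected B-score, at least 3 SD from the plate mean, either direction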;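 further: B-score of the F/F0 ratio slope over 7 to 12 s after thallium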
Efa HMGR inh: blocks class II HMG-CoA reductase of Enterococcus faecalis | 190,000 tested, 0.41% active | purified E. faecalis HMGR, NADPH absorbance 340 nm kinetic | inhibition, % at 10 µM;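 active means inhibition above a set limit, the median over all tested compounds plus 3 SD, cut at about 9.5% in these data; inconclusive means no clear call, values can overlap the other calls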;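 further: enzyme runs in reverse so mevalonate oxidation gives rising NADPH absorbance; 0% = complete reaction with DMSO and 100% = background rate lacking mevalonate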
TNF necrop inh: blocks TNF-alpha induced death of Jurkat FADD-/- cells; Jurkat FADD-/- TNF necroptosis rescue, ATP luminescence, 24 h; 0 = TNF only, 100 = no-TNF cells; activation (protection from cell death), % at 10 µM; 220,000 tested, 0.068% active; AID 463075;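 active means activation, meaning protection from cell death, of at least 50% relative to plate controls; inactive means activation below 50%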;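 further: necroptosis triggered by 40 ng/mL TNF-alpha added together with compound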
14-3-3 Bad inh: disrupts binding of bovine 14-3-3 zeta to phospho-Bad peptide. P63103. TR-FRET 14-3-3zeta/Dy647-pBad peptide displacement, 1 h. inhibition, % at 21.7 µM. 220,000 tested, 0.71% active. AID 781;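 active means inhibition above about 70%, limit read from the data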;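 further: 0% = full 14-3-3 plus peptide FRET controls and 100% = background without 14-3-3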
Target sequence (P63103 whole entry, looked up): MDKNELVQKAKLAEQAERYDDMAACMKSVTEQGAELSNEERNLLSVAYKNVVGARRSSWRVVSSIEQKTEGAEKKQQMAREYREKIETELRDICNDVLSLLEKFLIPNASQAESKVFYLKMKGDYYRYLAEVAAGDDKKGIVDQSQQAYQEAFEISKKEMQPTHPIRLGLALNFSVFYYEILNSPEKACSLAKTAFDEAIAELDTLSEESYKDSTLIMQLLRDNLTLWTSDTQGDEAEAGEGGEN
zVAD death inh: blocks zVAD induced death of L929 cells | AID 1377 | 220,000 tested, 0.38% active | viability rescue, % at 10 µM | L929 zVAD necroptosis rescue, ATP luminescence, 24 h; with zVAD 60 µM;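 active means activation, scaled between plate controls, above about 75%, limit read from the data; inactive means activation under that limit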;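 further: 0% = zVAD with DMSO and 100% = DMSO alone without zVAD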
m-calpain inh: blocks pig calpain II enzyme activity. inhibition, % at 16 µM. 220,000 tested, 0.37% active. AID 1236. purified calpain II, fluorogenic peptide substrate, 30 min;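 active means inhibition above about 50%, limit read from the data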
ROMK hit retest: confirmation of human ROMK potassium channel modulators; ROMK thallium flux, fluorescence ratio; stronger effect = lower value; 3,000 tested, 54% active; normalized thallium flux (F/F0 slope) at 10 µM; shares compounds with ROMK primary; AID 1917;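 active means Flux at 10 µM at least 3 SD below or above vehicle control mean in one or both replicates; inconclusive means no clear call, values can overlap the other calls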
Starred values were filed as active, the others as inactive; u = inconclusive; x = no result given. The list is not random: actives were taken first. Their share in the collection is about 3%.

SMILES	ROMK primary	Efa HMGR inh	TNF necrop inh	14-3-3 Bad inh	zVAD death inh	m-calpain inh	ROMK hit retest
CC(=NCc1ccco1)c1c(O)n(C2CCCCC2)c(=O)[nH]c1=O	-2.82*	-0.4	-0.5	-8.0	1.7	1.2	0.0585*
COc1ccc(C(=O)N/C(=C/c2ccco2)C(=O)NC2CCS(=O)(=O)C2)cc1 (centres undefined)	x	0.1	-0.6	-8.6	3.4	-20.9	x
CC1=C(C(=O)Nc2ccccc2)C(c2sccc2C)n2nnnc2N1 (centres undefined)	0.472	-1.7	-1.3	-9.5	1.5	-0.3	x
C=CCN1C(c2ccc(Br)cc2)=CS/C1=C(/C#N)c1nnc(N2CCOCC2)n1-c1ccccc1	-3.93*	-0.4	-2.0	11.9	x	10.4	0.0566*
Cc1nc([N+](=O)[O-])c(SCC(N)=O)n1Cc1ccccc1	-0.237	-13.8	-0.8	-12.1	23.9	-13.8	x
c1ccc(-c2ncc(CN3CCN(c4ccccn4)CC3)[nH]2)cc1	x	x	1.2	9.9	0.8	15.0	x
COc1ccccc1N1N=C(C(=O)c2ccccc2)C2C(=O)N(c3ccc(Br)cc3)C(=O)C21 (centres undefined)	x	x	0.4	-25.7	0.3	-43.0	0.065*
O=C(c1cc(N2C(=O)C3C4CCC(C4)C3C2=O)ccc1Cl)N1CCN(c2ccc(F)cc2)CC1 (centres undefined)	-5.02*	-3.5	2.3	2.5	-0.1	-10.2	0.0607*
CC(C)OP(=O)(OC(C)C)C(NC(=O)c1cccc([N+](=O)[O-])c1)C(N)=O (centres undefined)	0.436	-8.0	-0.2	0.1	-0.5	-17.4	x
CC/C(=N/Nc1cccc(C)c1)c1cnnc(SC)n1	-4.11*	0.2	1.8	0.7	4.4	10.3	u
COc1cccc(NC(=O)Nc2nccc(C)n2)c1	-0.29	-1.3	-1.1	-4.6	7.6	-19.5	x
CC(=O)c1sc2nc(-c3cccs3)ccc2c1N	-1.71	-1.2	-7.1	2.4	12.1	-205.3	x
O=C(CSCc1ccc(F)cc1)NCc1ccco1	x	2.7	8.7	4.2	0.1	-18.6	x
CCCCOC(=O)CCNc1n[nH]c(=O)[nH]c1=O	x	0.3	1.0	8.7	1.2	19.1	0.0874
CCN(CC)C(=O)Cn1c(=O)c2ccccc2n2c(=S)sc(-c3cccc(C)c3)c12	x	-2.4	-5.7	5.2	0.6	6.3	0.049*
COc1ccc(N2CCc3c(C)nc4c(OC)cc(OC)cc4c32)c(OC)c1	x	1.5	-4.6	-5.8	-0.1	-41.0	0.061*
COc1cc(NC(=O)Cn2ccsc2=N)cc(OC)c1	x	x	3.9	11.4	-0.6	21.1	x
Fc1ccc2[nH]c3c(N4CCN(C5CCCCC5)CC4)ncnc3c2c1	0.0731	-7.2	2.5	1.8	8.8	-314.9	x
O=C(/C=C/c1c(Cl)cccc1Cl)NCc1ccco1	1.66*	-1.8	0.4	2.7	-0.1	20.4	0.0786
O=C1C/C(=C\c2c(F)cccc2Cl)N2CCC1CC2	0.0254	-0.2	0.3	1.2	0.1	23.9	x
CCN(CC)C(=O)CC(c1ccccc1)c1ccco1 (centres undefined)	x	-4.2	-1.7	-8.8	1.6	-27.8	0.0844
O=C1N/C(=C/c2ccc(N3CCOCC3)o2)C(=O)N1c1ccccc1	-3.45*	-3.5	0.7	-2.5	0.3	-8.0	0.0486*
CNC(=S)N/N=C/c1ccc(-c2cc([N+](=O)[O-])ccc2Cl)o1	-0.0112	-1.9	-0.6	-7.1	60.0	1.2	x
O=C(C1=NN(c2ccccc2)C2C(=O)N(c3ccccc3)C(=O)C12)c1ccccc1 (centres undefined)	0.903	5.0	1.1	-35.1	-0.2	-55.5	x
COc1ccc(S(=O)(=O)N2CCCCCC2)cc1C(=O)OC(C)C(N)=O (centres undefined)	x	x	0.2	-0.5	-0.6	-0.5	x
SMILES	ROMK primary	Efa HMGR inh	TNF necrop inh	14-3-3 Bad inh	zVAD death inh	m-calpain inh	ROMK hit retest
CCN1CCN(Cc2ccc(NC(=O)c3ccc(C)c(NC(=O)c4ccc5n[nH]nc5c4)c3)cc2C(F)(F)F)CC1	x	x	2.5	-5.3	71.8	-16.4	x
N#CC1=C(N)C(C#N)(C#N)C(c2ccc[nH]2)C2CCCC=C12 (centres undefined)	-6.47*	-2.9	-3.5	-0.1	-0.4	-57.0	0.0534*
CCCCc1ccc(N/C(N)=N/c2nc(C)cc(C)n2)cc1	x	x	-23.3	-17.2	3.0	7.6	0.0566*
OCCCc1nc2ccccc2n1CCOc1ccccc1	-2.89*	0.0	-0.9	-5.1	0.0	-24.4	0.0672*
Cn1cnnc1Sc1ccc(C(=O)OCC(=O)Nc2ccccc2)cc1[N+](=O)[O-]	-0.256	0.5	0.3	-4.1	0.1	32.0	x
O=C(Nc1ccc(Oc2ccccc2)cc1)C1CC1	0.141	-4.3	0.9	-0.8	2.6	13.1	x
Cc1[nH]c(=O)[nH]c(=O)c1S(=O)(=O)N1CCCC(C(=O)N2CCN(c3cccc(C(F)(F)F)c3)CC2)C1 (centres undefined)	1.12	-0.9	0.3	-16.2	3.3	-30.1	x
O=C1CCC/C(=N\NC(=O)c2ccc(COc3ccccc3-c3ccccc3)cc2)C1	-5.48*	1.8	-3.7	-8.2	-1.4	-69.3	0.0783
Cc1c(CNCC(C)c2ccccc2)c(C(=O)O)c(C)n1Cc1ccccc1 (centres undefined)	-0.109	-2.8	1.0	-9.8	0.7	-27.3	x
